In all, about 310,000 compounds went through this assay and about 17,000 (5.5%) were called active. Where a call stands in place of a potency, no number is given. About 11% were inconclusive and are not listed. The sample holds actives, similar compounds and a random draw of the others, so the mix is not that of the screen. Calls come from the whole dose curve; as a rule, active = well fitted inhibition curve with a large enough effect; inconclusive = small, poorly fitted or top-dose-only effect, or effect the other way; inactive = no such curve, though single readings can be large or run the other way.
target: Nuclear receptor ROR-gamma (Mus musculus) (UniProt P51450); test: qHTS for inhibitors of ROR gamma transcriptional activity; conditions: Drosophila S2 Gal4-RORgamma UAS-luciferase reporter, 20 h; series mostly up to 53.6 µM; note: nearly all actives have a fitted effect of over 60% in size
Sequence (P51450 whole entry, looked up, the tested form may be a part): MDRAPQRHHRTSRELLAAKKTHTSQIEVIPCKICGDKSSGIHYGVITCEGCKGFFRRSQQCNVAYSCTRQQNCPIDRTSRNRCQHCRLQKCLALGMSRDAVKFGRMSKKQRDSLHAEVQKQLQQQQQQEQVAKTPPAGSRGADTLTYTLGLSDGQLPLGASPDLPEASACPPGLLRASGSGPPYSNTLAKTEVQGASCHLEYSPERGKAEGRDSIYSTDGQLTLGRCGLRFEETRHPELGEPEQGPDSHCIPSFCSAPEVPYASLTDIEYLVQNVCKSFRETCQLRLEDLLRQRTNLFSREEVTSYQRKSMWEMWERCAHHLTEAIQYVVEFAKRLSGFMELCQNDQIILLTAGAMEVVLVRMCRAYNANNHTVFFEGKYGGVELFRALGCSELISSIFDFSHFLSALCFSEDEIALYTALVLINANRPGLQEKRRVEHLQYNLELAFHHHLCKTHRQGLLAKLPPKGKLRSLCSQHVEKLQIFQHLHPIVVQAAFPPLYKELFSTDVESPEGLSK
Text: NIH Molecular Libraries Probe Production Network [MLPCN] NIH Chemical Genomics Center [NCGC] MLPCN Grant: R03 DA026211-01 Assay Provider: Dan Littman, New York University Assay Overview: The retinoic acid-related orphan receptor (ROR) gamma is a transcription factor that has a central role in the differentiation of Th17 cells, a subset of T helper cells that secrete the inflammatory cytokines IL-17, IL-17F, and IL-22. Th17 cells have been implicated in graft versus host disease, autoimmune disease and asthma. ROR gamma is induced in naive T helper cells in the presence of TGF-beta combined with IL-6, IL-21, or IL-23, and thereafter directs the expression of the Th17 lineage cytokines. To study the mechanism of action of ROR gamma, an insect cell-based assay was screened. This Drosophila Schneider cell line was stably transfected with two vectors: a gene expressing a fusion of the Gal4 DNA binding domain and ROR gamma transactivation domain under the control of the metallothionine promoter and a Photinus luciferase reporter regulated by the Gal4 binding site enhancer, UAS. […] Small molecule inhibitors of ROR gamma activity are detected by a decrease in luciferase reporter activity.
Assay Protocol Summary: For screening, 600 cells in 4 uL/well were dispensed into white solid 1536-well plates (Grenier) using a solenoid-based dispenser. Following transfer of 23 nL compound or DMSO vehicle by a pin tool, the plates were incubated 1 hr at ambient temperature, and 1 uL/well copper sulfate (700 uM final concentration) was added. The plates were centrifuged 15 s at 1000 RPM and incubated 20 hr at ambient temperature. After addition of 1.5 uL Photinus luciferase detection reagent, the plates were incubated 10 min at ambient temperature and then read by an ViewLux (Perkin Elmer) to detect luminescence. Keywords: NIH Roadmap, MLPCN, MLI, MLSMR, qHTS, NCGC, qHTS, nuclear hormone receptor, retinoic acid-related orphan receptor, ROR gamma
Potency is the fitted concentration of half-maximal effect.

| SMILES | Potency | activity change, negative = inhibition |
| --- | --- | --- |
| C/C(=N\Nc1nc2ccccc2[nH]1)c1cccs1 | 10 µM (active) |  |
| CCc1nn(CCCC(=O)Nc2ccc(C)c(C)c2)c(=O)c2cc3occc3n12 | inactive |  |
| CC(C)c1ccc(S(=O)(=O)N2CCN(C(=O)c3ccc(N4CCCC4)c([N+](=O)[O-])c3)CC2)cc1 | inactive |  |
| COC(=O)c1c(C)[nH]c(C(=O)/C=C/c2ccc(Cl)cc2)c1C | 0.282 µM (active) |  |
| O=[N+]([O-])/C=C/c1ccc2c(ccn2Cc2ccccc2)c1 | 12.6 µM (active) |  |
| CC(=O)c1ccc(NC(=O)CCNS(=O)(=O)c2cc(Br)cnc2N)cc1 | inactive |  |
| CCC(=O)/C(=C(/O)c1ccccc1)c1nc2ccccc2[nH]1 | 6.31 µM (active) |  |
| O=C(NCc1ccncc1)C1CCCN(S(=O)(=O)c2ccc(Br)cc2)C1 (centres undefined) | inactive |  |
| COc1cc(-c2c(-c3ccc4c(c3)OCO4)noc2C)ccc1F | inactive |  |
| COc1cc(SC)ccc1C(=O)Nc1nc(C)cs1 | 1.26 µM (active) |  |
| CC1C(=O)Nc2ccc(S(=O)(=O)N3CCN(c4ccccc4F)CC3)cc2NC1=O (centres undefined) | inactive |  |
| CS(=O)(=O)N(CC(=O)N1CCOCC1)c1cccc(Cl)c1Cl | inactive |  |
| COc1cc(C(=S)N2CCOCC2)cc(OC)c1OC(=O)c1ccc([N+](=O)[O-])cc1[N+](=O)[O-] |  | -8.5% [at 1.91 µM] (inactive) |
| CCC1(C)Cc2c(sc3nc(SC)[nH]c(=O)c23)CO1 (centres undefined) | inactive |  |
| Cc1cc(-c2cccs2)nc(-n2cccc2)n1 | inactive |  |
| O=C(Nc1ccccc1C(F)(F)F)N1CCCC1c1cccnc1 (centres undefined) | inactive |  |
| COc1ccc(CCNC(=O)C2CCCN2C(=O)Nc2ccccc2)cc1OC (centres undefined) | inactive |  |
| O=C(CC1C(=O)NCCN1CC(c1ccccc1)c1ccccc1)NCC1CCOCC1 (centres undefined) | inactive |  |
| Cc1nn(Cc2ccccc2)c(C)c1NS(=O)(=O)c1ccccc1 | inactive |  |
| COc1ccc(-n2cnc3cc(C(=O)NC4CCCC4)ccc32)cc1 | inactive |  |
| CC(C)(C)OC(=O)N1CCC(C(=O)NNC(=O)c2ccc(Cl)cc2Cl)CC1 | inactive |  |
| COc1ccc(NC(=O)CSc2nc(SC)ns2)c(OC)c1 | inactive |  |
| CN(CCO)S(=O)(=O)c1ccc2c(c1)C(=O)c1cc(S(=O)(=O)N(C)CCO)ccc1-2 | inactive |  |

| SMILES | Potency | activity change, negative = inhibition |
| --- | --- | --- |
| O=C(NC(Cc1ccccc1)C(=O)O)/C(=C\c1ccccc1)NC(=O)c1ccco1 (centres undefined) | inactive |  |
| Cc1cc(=O)oc2c3c(cc(OCC(=O)NCCC(=O)N[C@@H](C)C(=O)O)c12)OC(C)(C)CC3 | inactive |  |
| COc1ccc(C(=O)Nc2ccccc2C(=O)N/N=C/c2ccc(O)c(OC)c2)cc1 | 0.199 µM (active) |  |
| CCNC(=S)N(CCc1c(C)[nH]c2ccc(C)cc12)Cc1ccco1 | 11.2 µM (active) |  |
| CC1=C(C(=O)OCC2CCCCC2)C(c2ccc(F)cc2)NC(=O)N1 (centres undefined) | inactive |  |
| COc1ccc(C2c3[nH]c4ccccc4c3C[C@H]3C(=O)N(CC(C)C)CC(=O)N23)c(OC)c1 (some centres undefined) | inactive |  |
| Cc1ccc(OCC(=O)NC(C)c2ccccc2)cc1C (centres undefined) | inactive |  |
| CCOc1ncccc1C(=O)OCc1cn2cc(Cl)ccc2n1 | inactive |  |
| CCCN(CC1COc2ccccc2O1)C(=S)Nc1ccc(C)cc1 (centres undefined) | 15.8 µM (active) |  |
| Cn1cccc1/C=N/NC(=O)CNc1cccc2ccccc12 | inactive |  |
| C/C(=N/NC(=S)Nc1ccccc1)c1ccc2c(c1)OCO2 | 1.26 µM (active) |  |
| Cc1nc2ccccc2n1CC(=O)N/N=C/c1cccnc1 | inactive |  |
| CCC(=O)NC(=S)Nc1ccc(NC(=O)c2ccco2)c(Cl)c1 | 2.51 µM (active) |  |
| COc1ccc([N+](=O)[O-])cc1NCC(=O)c1ccc(C)cc1 | inactive |  |
| CC1CN(C(=S)Nc2ccccc2F)CC(C)O1 (centres undefined) | inactive |  |
| CCOC(=O)c1cnc(-n2nc(C)cc2C)nc1NNc1cc(C)nc(-c2ccccc2)n1 | 0.1 µM (active) |  |
| C=CCn1cc(Cl)cc(C(=O)Nc2ccccc2)c1=O | inactive |  |
| Cc1ccc(F)c(NC(=O)CCOc2ccccc2C)c1 | inactive |  |
| Cc1cc(C)c2nc(N3CCC(C(=O)NCCN4CCOCC4)CC3)sc2c1 | inactive |  |
| O=c1[nH]c(CCl)nc2cc(-c3ccc(Cl)cc3)sc12 | 7.08 µM (active) |  |
| O=C(NC1CCCC1)C1CCN(C(=O)Nc2cccc(Cl)c2)CC1 | inactive |  |
| CS(=O)(=O)c1sc(C(=O)NC(=S)Nc2ccc(OC(F)(F)F)cc2)c2c1C=CCC2 | 7.08 µM (active) |  |
| COc1ccccc1NC(=O)CCN1CCN(c2ccc(Cl)cc2)CC1 | inactive |  |

| SMILES | Potency | activity change, negative = inhibition |
| --- | --- | --- |
| COc1cccc(CNS(=O)(=O)c2ccc3c(c2)N(C(C)=O)CCS3)c1 | inactive |  |
| CCOC(=O)Nc1sc(C(=O)N(C)C)c(C)c1C(=O)OCC | inactive |  |
| CCN(CC)c1ccc(C(=O)NNC(=O)CCc2nc3ccccc3c(=O)[nH]2)cc1 | inactive |  |
| CSc1ccccc1NC(=O)CN(C)CC(=O)Nc1ccc(Cl)cc1[N+](=O)[O-] | 11.2 µM (active) |  |
| COc1cc(/C=N/O)ccc1OCc1ccc([N+](=O)[O-])cc1 | inactive |  |
| COc1ccccc1NC(=O)C(C)OC(=O)CC1CCCC1 (centres undefined) | inactive |  |
| CCOc1ccc(-c2n[nH]c(=S)n2/N=C/c2cc3c(cc2[N+](=O)[O-])OCO3)cc1 |  | -47.7% [at 10 µM] (inactive) |
| CCc1ccc(NC(=O)C(=O)NNC(=O)c2cccs2)cc1 | inactive |  |
| C/C(=N\NC(=O)CSc1nc2ccccc2c(=O)n1-c1ccccc1C)c1cccs1 | inactive |  |
| Cc1cccc(NC(=S)NCCc2ccc(Cl)cc2)c1C | 5.62 µM (active) |  |
| CC(=O)N1CCN(CC(c2ccccc2)c2ccccc2)CC1 | inactive |  |
| COc1ccccc1NC(=O)c1ccc(N2CC3CC(C2)c2cccc(=O)n2C3)c(NC(=O)c2cccnc2)c1 (centres undefined) | inactive |  |
| CC(C)CC(=O)NC(=S)Nc1ccc(F)cc1F | inactive |  |
| Cc1ccccc1C(=O)NC(=S)NC1CC1 | 14.1 µM (active) |  |
| CCCCCc1ccc(-c2ccc(OCC)cc2)nc1 | inactive |  |
| CCc1ccccc1NC(=O)CSc1nnc(-c2ccncc2)o1 | inactive |  |
| Clc1ccc(-c2nnc(SCc3nc4ccccc4s3)o2)cc1 | inactive |  |
| O=C(NC1CCCC1)C(c1ccco1)N(C(=O)c1ccco1)c1ccc(F)cc1 (centres undefined) | inactive |  |
| COc1ccc(C(=O)C2CCCN(S(=O)(=O)c3cccc(C)c3)C2)c(C)c1 (centres undefined) | inactive |  |
| CCn1c(-c2ccncc2)n[nH]c1=S | 5.01 µM (active) |  |
| Cc1nc2cc3c(cc2s1)OCO3 | inactive |  |
| COC(=O)c1c(C)[nH]c(C(=O)NCCc2ccc(S(N)(=O)=O)cc2)c1C | inactive |  |
| CCCN1CCN(C(=O)CCCNC(=O)c2ccc(Cl)cc2)CC1 | inactive |  |
